Compound activity as filed in PubChem.
ADAM10 inh = ADAM10 inhibition, QFRET primary screen; O14672; recombinant ADAM10, EDANS/DABCYL FRET peptide cleavage, 3 h; inhibition, % at 7 µM; 370,000 tested, 0.62% active;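 active = inhibition above a per-campaign cutoff equal to the mean of compounds falling between control-based bounds plus 3 SD, cut at about 20% in these data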
KLK7 zymogen act = activators of human kallikrein-7 zymogen. P49862. purified proKLK7, EDANS-DABCYL substrate fluorescence; 100% is mature enzyme control, 0% vehicle. activation, % at 7 µM. 370,000 tested, 0.9% active. AID 652039;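 active = activation above the mean of all tested compounds plus 3 SD, computed per campaign excluding outliers beyond control limits, cut at about 13% in these data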
FGF22 binding = shifts melting point of recombinant human FGF22; Q9HCT0; recombinant FGF22 thermal shift, SYPRO orange fluorescence; percent of sucrose octasulfate shift, DMSO zero; 340,000 tested, 1.5% active; AID 651658; activity (Tm shift, normalised), % at 9.99 µM;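 active = mean Tm shift, scaled 0 neutral to 100 positive control, at about 1.3% or above, every replicate too, limit read from the data; inconclusive = no clear call, values can overlap the other calls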
Target sequence (Q9HCT0 whole entry, looked up): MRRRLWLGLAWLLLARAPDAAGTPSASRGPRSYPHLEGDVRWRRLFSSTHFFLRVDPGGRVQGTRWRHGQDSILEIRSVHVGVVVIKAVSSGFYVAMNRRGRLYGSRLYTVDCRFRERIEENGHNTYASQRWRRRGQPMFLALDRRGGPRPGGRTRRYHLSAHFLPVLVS
ADAM17 inh = inhibitors of human ADAM17; recombinant ADAM17, EDANS/DABCYL FRET peptide cleavage; inhibition, % at 6.95 µM; 370,000 tested, 0.83% active;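 active = inhibition above the mean of compounds lying between control limits plus 3 SD, set per campaign, cut at about 8.5% in these data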
rRNA inh HTS = inhibits bacterial ribosomal RNA function over humanized ribosomes; E. coli WT GFP vs humanized-ribosome RFP mutants, fluorescence, 24 h; hits give low values; DMSO median 0, no signal -100; AID 720706; GFP signal change (wild-type ribosome), % (no concentration beside the values); 350,000 tested, 1.6% active;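 active = significant combined selectivity score with lowered wild-type GFP, culture density cut under 30%, mutant RFP and density less affected; inactive = any of these conditions unmet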
ADAM10 counter = inhibits human ADAM10 in ADAM17 exosite counter-screen | shares compounds with ADAM17 inh | recombinant ADAM10, EDANS/DABCYL FRET peptide cleavage, 3 h | inhibition, % at 6.95 µM | 2,900 tested, 47% active;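 active = mean inhibition over the triplicate runs exceeds the activity threshold set in the earlier primary screen, cut at about 20% in these data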
ADAM17 confirm = human ADAM17 inhibition, confirmation | shares compounds with ADAM17 inh | recombinant ADAM17, EDANS/DABCYL QFRET peptide cleavage | inhibition, % at 6.95 µM | 2,900 tested, 65% active | AID 743257;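 active = mean inhibition across replicates above the hit cutoff set in the primary screen, cut at about 8.5% in these data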
AID977621 = growth inhibition of wild-type GFP E. coli, dose response, H69 mutant RFP, cherry-pick; E. coli wild-type GFP strain growth, fluorescence, 24 h; shares compounds with rRNA inh HTS; activity change, negative = inhibition at 50 µM; AID 977621; 1,900 tested, under 10 active;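 active = Wild-type ribosome reporter drop at least double the humanized mutant ribosome reporter drop, growth loss under a set limit; inconclusive = no clear call, values can overlap the other calls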;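 also: wild-type GFP and H69 mutant RFP strains grown together 50/50 in each well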
Numbers stand for hits; n = inactive; u = inconclusive; x = no result shown. The list is not random: actives were taken first. Their share in the collection is about 3.8%.

SMILES	ADAM10 inh	KLK7 zymogen act	FGF22 binding	ADAM17 inh	rRNA inh HTS	ADAM10 counter	ADAM17 confirm	AID977621
O=C(CN1CCOCC1)c1cccc2ccccc12	n	n	x	n	x	x	x	x
CCOC(=O)C(O)(c1ccc(NC(=S)NC(=O)c2ccc(Cl)cc2Cl)c(C)c1)C(F)(F)F (stereo not given)	29	n	n	15	n	47	23	x
CCOC(=O)[C@]12Cc3ccccc3[C@H]1N(C)C(=O)c1cc(OC)ccc12	n	n	n	n	-20	x	x	n
CCCCn1c(NS(=O)(=O)c2ccc(C)cc2)c(C(=O)OCC)c2nc3ccccc3nc21	n	n	n	n	-22	x	x	u
O=C(NN=Cc1ccc(N(CCCl)CCCl)cc1)C(=O)c1c[nH]c2ccccc12	n	n	n	15	n	n	13	x
CC=Cc1ccc2n(c1=O)C[C@@H]1[C@@H](CO)[C@H](C(=O)OC)[C@H]2N1S(=O)(=O)c1ccccc1C (mixture of isomers)	x	x	n	x	n	x	x	x
CCN(c1ccc(C(O)(C(=O)OC)C(F)(F)F)cc1)S(=O)(=O)c1ccccc1 (stereo not given)	n	n	x	n	x	x	x	x
CC(=O)OC1N=C(c2ccccc2Cl)c2cc(Br)ccc2NC1=O (stereo not given)	n	n	n	n	-20	x	x	n
COC(=O)[C@@H]1[C@@H](CO)[C@@H]2Cn3c(ccc(-c4cccc(F)c4)c3=O)[C@H]1N2C(=O)CC1CC1	x	x	n	x	n	x	x	x
CCOC(=O)C(O)(c1ccc(NC(=S)NC(=O)c2ccc(Cl)cc2Cl)cc1)C(F)(F)F (stereo not given)	n	n	x	9.6	x	24	14	x
Cc1ccc(Cn2nnnc2CN2CCC(n3nnc4cc(C)ccc43)CC2)cc1	n	n	x	9.3	x	n	n	x
C[C@]12CCC3C(CC[C@H]4C[C@@H](O)CC[C@]34C)[C@H]1CC[C@H]2O (stereo not given in full)	n	n	n	n	-20	x	x	n
COC(=O)C1=C(c2ccc(-c3ccccc3)c(F)c2)C[C@@H]2CC[C@H]1N2C(=O)NCCNC(C)=O	n	n	n	n	n	x	x	x
O=C(Cc1ccccc1)N1CC2(C1)[C@H](c1ccccc1)[C@H](CO)N2Cc1cccc(F)c1	x	x	n	x	n	x	x	x
CC(C)CC#Cc1ccc([C@H]2[C@@H](CO)N3CCCCN(C(=O)Cc4ccccn4)C[C@H]23)cc1	x	x	n	x	n	x	x	x
CCOC(=O)c1c(C)n(Cc2ccccc2)c2ccc(O)cc12	n	n	n	n	-27	x	x	n
